The structures appear in SMILES notation. Calls of active or inactive are those of the source. Unless noted, no rule for the calls is given here.

For experiment [1], the system named is Wnt5a (protein binding on small-molecule microarray). Nature of the experiment: small molecules binding Wnt5a protein – biophysical, small-molecule microarray, 635/667 nm fluorescence, primary screen (AID 1142).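 Also: fluorescence read at 667 nm with signal to noise per printed feature.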 As to conditions: 635 nm fluorescence, higher = more signal.
Experiment [2] can be described thus: ATP-based viability of Huh7 replicon cells – cell-based, CellTiter-Glo luminescence, basal, 48 h, cytotoxicity control for HCV replication inhibitor project, primary screen (AID 1143).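 Also: Huh7 hepatoma cells carrying a hepatitis C replication reporter with no stimulus; test concentration not given here.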 As to conditions: higher = more signal, called active from +8 up or from −8 down. (In general: In antiviral work, replicon cells carry a viral genome segment that copies itself.)

A short description of experiment [3]: Pseudomonas biofilm growth suppression – PAO1 strain, BacTiter-Glo luminescence, LB-PBS, primary screen (AID 1144). As to conditions: P. aeruginosa PAO1 biofilm, 12 h, higher = more signal.
The nature of experiment [4]: basal CRE-LacZ reporter activity in PC12 – cell-based, unstimulated, primary screen (AID 1145). As to conditions: no forskolin, luminescence, 4.5 h, higher = more signal, called active from +8 up or from −8 down.
A short description of experiment [5]: forskolin-driven CRE-LacZ activity in PC12 – cell-based, CRE-LacZ reporter, forskolin-stimulated, primary screen (AID 1146).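 Also: PC12 cells with 6xCRE LacZ reporter stimulated by forskolin 10 µM; beta-galactosidase reporter signal reflecting CREB driven transcription.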 As to conditions: luminescence, 4.5 h, higher = more signal, called active from +8 up or from −8 down.
For experiment [6], the target named is Streptavidin (Streptomyces avidinii) (UniProt P22629). In words: compounds binding control protein streptavidin – biophysical, small-molecule microarray, 635/667 nm fluorescence, artefact control for SMM compound annotation, primary screen (AID 1147).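 Also: signal reflects streptavidin binding to arrayed compounds as a control protein.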 As to conditions: higher = more signal.
Sequence of Streptavidin (Streptomyces avidinii) (P22629 whole entry, looked up): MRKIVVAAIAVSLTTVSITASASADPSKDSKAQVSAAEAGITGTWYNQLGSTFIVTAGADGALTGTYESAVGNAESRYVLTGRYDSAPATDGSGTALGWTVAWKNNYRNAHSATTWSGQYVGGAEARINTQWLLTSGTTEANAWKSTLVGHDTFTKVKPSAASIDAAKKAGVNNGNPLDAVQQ
Experiment [7] in a line: probe aInhba binding on compound microarray – biochemical, small-molecule microarray, 635/667 nm fluorescence, primary screen (AID 1148).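 Also: score merges 667nm spot fluorescence with signal-to-noise for antibody binding to printed compounds.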 As to conditions: higher = more signal.
The target of experiment [8] is Torsin-1A (Homo sapiens) (UniProt O14656). Nature of the experiment: TOR1A wild-type binding on microarray – cell lysate, small-molecule microarray, lysate, 635/667 nm, primary screen (AID 1149). As to conditions: COS7 hTOR1A-WT lysate, 635 nm fluorescence, higher = more signal.
Sequence of Torsin-1A (Homo sapiens) (O14656 whole entry, looked up): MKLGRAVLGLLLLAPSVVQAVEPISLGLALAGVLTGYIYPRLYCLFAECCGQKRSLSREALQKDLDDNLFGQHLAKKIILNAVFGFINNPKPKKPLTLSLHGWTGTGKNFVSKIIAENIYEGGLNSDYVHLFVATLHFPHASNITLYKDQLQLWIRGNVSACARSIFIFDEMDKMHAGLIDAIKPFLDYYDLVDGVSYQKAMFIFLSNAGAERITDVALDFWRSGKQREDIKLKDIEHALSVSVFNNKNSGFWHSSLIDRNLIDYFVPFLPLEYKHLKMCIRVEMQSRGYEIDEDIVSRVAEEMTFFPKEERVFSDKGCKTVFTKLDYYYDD
Experiment [9] has the same target. In words: torsin A mutant lysate binding on microarrays – cell lysate, small-molecule microarray, COS7 lysate, 635/667 nm fluorescence, primary screen (AID 1150).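 Also: score pools 667 nm emission and signal to noise measuring lysate protein binding.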 As to conditions: COS7 hTOR1A mutant lysate, 635 nm fluorescence, higher = more signal.
Experiment [10] concerns Sonic hedgehog protein (Shh). In words: Sonic hedgehog microarray binding compounds – biochemical, small-molecule microarray, 635/667 nm fluorescence, primary screen (AID 1151).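 Also: Shh protein binding to compounds spotted on small-molecule microarray slides; score combines spot fluorescence intensity with signal-to-noise across triplicate slides.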 As to conditions: 635 nm fluorescence, higher = more signal.
The nature of experiment [11]: optical density shifts of acrAB sulA E. coli – strain DRC41, OD650, 48 h, E. coli filamentation inducer project, primary screen (AID 1152).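 Also: E. coli MC1000 strain DRC41 lacking acrAB efflux pump and sulA.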 As to conditions: higher = more signal, called active from +8 up or from −8 down.
Experiment [12] can be described thus: probe aLefty1 binding on compound microarray – biochemical, small-molecule microarray, 635/667 nm fluorescence, primary screen (AID 1153).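 Also: score merges spot fluorescence with signal-to-noise ratio from the scanned slide images.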 As to conditions: higher = more signal.
Experiment [13] can be described thus: plasmodial surface anion channel blockers, osmotic lysis – cell-based, P. falciparum Indochina, OD700, 1 h, primary screen (AID 1154). As to conditions: P. falciparum Indochina infected RBC osmotic lysis, higher = more signal, called active from +8 up or from −8 down.
Experiment [14] is described as follows: plasmodial surface anion channel blockers, osmotic lysis – cell-based, P. falciparum Indochina, OD700, 2 h, primary screen (AID 1155).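 Also: lysis reports solute entry through the parasite surface anion channel PSAC.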 As to conditions: P. falciparum Indochina infected erythrocytes, higher = more signal, called active from +8 up or from −8 down.
The nature of experiment [15]: changes in parasitized red cell lysis, either direction – P. falciparum Indochina, OD700, 3 h, PSAC antagonist project, primary screen (AID 1156). As to conditions: P. falciparum-infected erythrocytes, osmotic lysis, higher = more signal, called active from +8 up or from −8 down.
Experiment [16] is described as follows: plasmodial surface anion channel blockers, osmotic lysis – cell-based, P. falciparum Indochina, OD700, 18 h, primary screen (AID 1157). As to conditions: P. falciparum Indochina infected erythrocytes, osmotic lysis OD700, 18 h; higher = more signal, called active from +8 up or from −8 down.
A short description of experiment [17]: S6 kinase pathway phospho-S6 level changes – cell-based, A549, cytoblot, luminescence, serum-stimulated, primary screen (AID 1158).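 Also: serum-stimulated A549 lung adenocarcinoma cells; signal is phosphorylated S6 detected by cytoblot immunostaining with HRP secondary.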 As to conditions: 5 h, higher = more signal.
Experiment [18] deals with NADPH oxidase 2 (Homo sapiens) (UniProt P04839). In words: compounds shifting NOX2 Amplex Red fluorescence – cell-based, HEK293-NOX2, PMA-stimulated, NOX inhibitor project, primary screen (AID 1159). Also: test concentration not given here. As to conditions: 45 min, higher = more signal, called active from +8 up or from −8 down.
Sequence of NADPH oxidase 2 (Homo sapiens) (P04839 whole entry, looked up): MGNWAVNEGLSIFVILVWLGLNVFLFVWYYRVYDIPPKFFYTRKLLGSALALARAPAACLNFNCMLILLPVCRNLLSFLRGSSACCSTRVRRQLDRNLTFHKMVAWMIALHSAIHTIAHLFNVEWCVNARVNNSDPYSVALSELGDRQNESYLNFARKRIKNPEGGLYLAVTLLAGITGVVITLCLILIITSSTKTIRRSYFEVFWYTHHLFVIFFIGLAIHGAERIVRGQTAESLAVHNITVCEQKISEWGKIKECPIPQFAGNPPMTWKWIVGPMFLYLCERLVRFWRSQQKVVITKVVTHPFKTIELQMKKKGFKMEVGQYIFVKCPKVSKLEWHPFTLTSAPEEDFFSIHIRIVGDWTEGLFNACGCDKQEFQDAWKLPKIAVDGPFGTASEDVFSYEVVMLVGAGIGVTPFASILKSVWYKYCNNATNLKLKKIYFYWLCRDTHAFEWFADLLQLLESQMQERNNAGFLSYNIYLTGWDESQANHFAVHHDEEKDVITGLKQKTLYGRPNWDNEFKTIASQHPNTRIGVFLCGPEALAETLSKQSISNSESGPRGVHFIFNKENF
Experiment [19] has as its target NADPH oxidase 4 (Homo sapiens) (UniProt Q9NPH5). In words: compounds shifting NOX4 Amplex Red fluorescence – cell-based, HEK293-NOX4, tetracycline-induced, NOX inhibitor project, primary screen (AID 1160). As to conditions: HEK293-NOX4, Amplex Red H2O2 fluorescence, 45 min; higher = more signal, called active from +8 up or from −8 down.
In experiment [20] the target is NADPH oxidase 5 (Homo sapiens) (UniProt Q96PH1). In words: compounds shifting NOX5 Amplex Red fluorescence – cell-based, HEK293-NOX5, NOX inhibitor project, primary screen (AID 1161). As to conditions: HEK293-NOX5, ionomycin, 45 min, higher = more signal.
Sequence of NADPH oxidase 5 (Homo sapiens) (Q96PH1 whole entry, looked up): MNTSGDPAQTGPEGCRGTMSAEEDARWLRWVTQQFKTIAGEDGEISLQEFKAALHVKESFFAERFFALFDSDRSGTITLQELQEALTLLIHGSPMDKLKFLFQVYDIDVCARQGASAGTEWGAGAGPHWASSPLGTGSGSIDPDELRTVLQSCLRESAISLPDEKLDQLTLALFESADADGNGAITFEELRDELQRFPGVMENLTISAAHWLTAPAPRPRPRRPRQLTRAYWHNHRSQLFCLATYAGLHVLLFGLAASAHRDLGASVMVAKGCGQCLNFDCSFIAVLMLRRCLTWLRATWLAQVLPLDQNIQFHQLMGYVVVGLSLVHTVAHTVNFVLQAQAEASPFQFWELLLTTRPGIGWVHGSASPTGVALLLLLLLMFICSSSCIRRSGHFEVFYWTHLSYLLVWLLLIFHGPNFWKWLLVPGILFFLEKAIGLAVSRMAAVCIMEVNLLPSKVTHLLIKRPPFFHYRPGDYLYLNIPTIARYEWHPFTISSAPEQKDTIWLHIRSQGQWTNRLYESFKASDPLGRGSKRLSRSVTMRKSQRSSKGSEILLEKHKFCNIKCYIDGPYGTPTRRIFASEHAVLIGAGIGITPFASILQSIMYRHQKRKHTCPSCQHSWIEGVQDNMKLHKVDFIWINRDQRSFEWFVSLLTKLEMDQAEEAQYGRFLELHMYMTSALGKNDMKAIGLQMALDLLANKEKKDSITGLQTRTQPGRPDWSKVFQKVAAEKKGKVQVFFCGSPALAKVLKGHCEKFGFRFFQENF

Sequence of NADPH oxidase 4 (Homo sapiens) (Q9NPH5 whole entry, looked up): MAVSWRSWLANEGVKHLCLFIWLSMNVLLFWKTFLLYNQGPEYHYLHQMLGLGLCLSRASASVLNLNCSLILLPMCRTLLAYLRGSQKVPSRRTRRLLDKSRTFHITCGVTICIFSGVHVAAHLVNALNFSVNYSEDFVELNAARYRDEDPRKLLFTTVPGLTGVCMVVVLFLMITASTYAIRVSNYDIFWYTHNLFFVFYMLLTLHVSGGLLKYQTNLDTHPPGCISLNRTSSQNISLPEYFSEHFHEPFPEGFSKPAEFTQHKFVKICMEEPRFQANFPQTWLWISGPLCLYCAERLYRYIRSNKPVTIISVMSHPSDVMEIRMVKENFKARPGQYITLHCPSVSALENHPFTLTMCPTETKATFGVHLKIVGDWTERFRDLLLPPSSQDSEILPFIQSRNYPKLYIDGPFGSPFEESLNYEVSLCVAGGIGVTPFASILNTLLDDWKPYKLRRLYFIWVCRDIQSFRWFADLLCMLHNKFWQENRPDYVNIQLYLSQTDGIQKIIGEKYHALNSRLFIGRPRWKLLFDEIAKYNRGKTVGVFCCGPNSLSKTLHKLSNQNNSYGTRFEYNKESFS

On to `COC(=O)C1=CC(CCCO)=CC(c2ccc(CN3CCCC3)cc2)N(Cc2sc3ccccc3c2Cl)C=C1C(=O)OC` (stereo not given), for which the composite z-score in [1] came out at 1.25; in experiment [6] it was 1.85; in experiment [7], 0.662; in [8], 0.591; in experiment [9] it was 1.88; in [10] it was 0.836. This compound also returned a composite z-score in experiment [12] of 1.17. Further, the z-score was -3.24 (inactive) in experiment [2]; -0.782 (inactive) in experiment [3]; 0.209 (inactive) in experiment [4]; -1.74 (inactive) in experiment [5]; 1.68 (inactive) in experiment [11]; 3.27 (inactive) in experiment [13]. The z-score is -0.28 (inactive) in experiment [14]; -0.235 (inactive) in [15]; -1.02 (inactive) in experiment [16]; 1.6 in experiment [17]; 0.613 (inactive) in [18]; 0.311 (inactive) in experiment [19]. Moreover, the z-score in experiment [20] came out at 0.116.
For the compound `COCCOC(=O)N1C(=O)[C@@]2(c3ccccc31)[C@H](C(=O)N1CCCCCCC1)[C@H]1C(=O)O[C@H](c3ccccc3)[C@H](c3ccccc3)N1[C@@H]2c1ccc(O)cc1`, the composite z-score in [1] came out at 1.21; in experiment [6], 2.17; in [7], 2.13; in experiment [8], 2.14; in experiment [9] it was 2.57; in experiment [10], 2.17. This compound also returned a composite z-score in experiment [12] of 3.16. The z-score was -2.11 (inactive) in experiment [2]; -1.14 (inactive) in experiment [3]; -1.15 (inactive) in experiment [4]; -1.03 (inactive) in experiment [5]; 1.51 (inactive) in [11]; 0.822 (inactive) in [13]. Besides, the z-score in experiment [14] was -0.0852 (inactive); in experiment [15], 0.367 (inactive); in experiment [16], -0.0764 (inactive); in experiment [17], 1.94; in experiment [18], -3.28 (inactive); in experiment [19], -0.538 (inactive). Further, in experiment [20], the z-score is -4.
Regarding `COCCOC(=O)N1C(=O)[C@@]2(c3cc(C#CCC(C(=O)OC)C(=O)OC)ccc31)[C@H](C(=O)N1CCc3cc(OC)c(OC)cc3C1)[C@H]1C(=O)O[C@H](c3ccccc3)[C@H](c3ccccc3)N1[C@@H]2c1ccc(O)cc1`, the composite z-score in experiment [1] was 0.44; in [6], 0.286; in [7] it was 0.134; in experiment [8], 1.32; in experiment [9], 0.864; in experiment [10] it was 1.9. The composite z-score in [12] was 0.191. Also, the z-score was -0.607 (inactive) in experiment [2]; 0.0314 (inactive) in experiment [3]; 0.0653 (inactive) in experiment [4]; -0.572 (inactive) in experiment [5]; -0.0961 (inactive) in [11]; 0.577 (inactive) in experiment [13]. The z-score was 0.524 (inactive) in experiment [14]; -0.5 (inactive) in [15]; 0.0513 (inactive) in experiment [16]; -0.111 in experiment [17]; 1.91 (inactive) in experiment [18]; 0.862 (inactive) in experiment [19]. In addition, the z-score in experiment [20] worked out at 0.912.
Consider `CC(C)C[C@H]1NC(=O)[C@@H](C)NC(=O)[C@@]23C(=O)N[C@@H](Cc4ccccc4)C2[C@H](C)[C@@]2(C)O[C@H]2C3/C=C/C/C=C\CNC1=O` (stereo not given in full), for which the composite z-score is -0.134 in experiment [1]; -0.535 in experiment [6]; -0.218 in experiment [7]; -0.0221 in experiment [8]; -0.145 in [9]; 1.41 in experiment [10]. Moreover, the composite z-score in experiment [12] was -0.431. For the same compound, the z-score in experiment [2] is -0.332 (inactive); in experiment [3], 0.541 (inactive); in experiment [4], 1.94 (inactive); in experiment [5], -0.435 (inactive); in experiment [11], -0.743 (inactive); in experiment [13], 0.522 (inactive). Further, the z-score is -0.437 (inactive) in [14]; -0.435 (inactive) in experiment [15]; -0.111 (inactive) in experiment [16]; -0.175 in experiment [17]; -0.115 (inactive) in [18]; 1.11 (inactive) in experiment [19]. Moreover, the z-score in [20] stood at 0.407.

The record behind these values is PubChem BioAssay.
